Where “and” joins values, the source holds several entries; their conditions need not be identical. Equal values may be shown once.
tested on: DIPGX7 (H3.3 K27M diffuse intrinsic pontine glioma line); assay: growth inhibition (% activity, log2 RLU normalised to DMSO / staurosporine); higher = more growth inhibition; conditions: 33 µM
Outline: (§1)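 On Geltrex-coated 384-well plates, pHGG cell lines and H9-derived neural stem cells were grown with approved drugs pinned in at a single final concentration of about 33 μM, in triplicate, for 7 days at 37 °C, 5% CO2. Per-plate normalisation of log2-transformed CellTiter-Glo luminescence to % activity between solvent and positive control wells followed. Each growth-inhibition value is the median over the replicates.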

Which growth inhibition does the source give for `O=C1OC(CN2CCOCC2)CN1/N=C/c1ccc([N+](=O)[O-])o1` (centres undefined) here?
The growth inhibition was -0.714%.

How did the growth inhibition turn out when `NC[C@@H]1O[C@H](O[C@H]2[C@@H](O)[C@H](O[C@@H]3[C@@H](O)[C@H](N)C[C@H](N)[C@H]3O[C@H]3O[C@H](CN)[C@@H](O)[C@H](O)[C@H]3N)O[C@@H]2CO)[C@H](N)[C@@H](O)[C@@H]1O` was run?
The growth inhibition was 1.55%.

How did the growth inhibition turn out when `C[C@@H]1CN(c2c(F)c(F)c3c(=O)c(C(=O)O)cn(C4CC4)c3c2F)C[C@H](C)N1` was run?
Its growth inhibition is -0.67%.

How did the growth inhibition turn out when `NC[C@H]1O[C@H](O[C@H]2[C@H](O)[C@@H](O[C@H]3O[C@H](CO)[C@@H](O)[C@H](N)[C@H]3O)[C@H](N)C[C@@H]2N)[C@H](N)C[C@@H]1O` was run?
Its growth inhibition is -0.415%.

How did the growth inhibition turn out when `Cn1c(=O)c2c(ncn2CC(O)CO)n(C)c1=O` (centres undefined) was run?
The growth inhibition was 1.95%.

Which growth inhibition does the source give for `C[C@@H](Oc1cc(-c2cnn(C3CCNCC3)c2)cnc1N)c1c(Cl)ccc(F)c1Cl` here?
Its growth inhibition is 9.03%.

With `CCC(=O)NCC[C@@H]1CCc2ccc3c(c21)CCO3` as the compound, how does the growth inhibition read?
Its growth inhibition is 1.26%.

With `CO[C@H]1C[C@@H]2CC[C@@H](C)[C@@](O)(O2)C(=O)C(=O)N2CCCC[C@H]2C(=O)O[C@H]([C@H](C)C[C@@H]2CC[C@@H](OC(=O)C(C)(CO)CO)[C@H](OC)C2)CC(=O)[C@H](C)/C=C(\C)[C@@H](O)[C@@H](OC)C(=O)[C@H](C)C[C@H](C)/C=C/C=C/C=C/1C` as the compound, how does the growth inhibition read?
The growth inhibition was 4.97%.

How did the growth inhibition turn out when `CC1(C)S[C@@H]2[C@H](NC(=O)[C@H](NC(=O)N3CCNC3=O)c3ccccc3)C(=O)N2[C@H]1C(=O)O` was run?
Its growth inhibition is -0.00643%.

Which growth inhibition does the source give for `NC[C@H](O)c1ccc(O)c(O)c1` here?
The growth inhibition was 0.579%.

How did the growth inhibition turn out when `CC[C@H](C)C(=O)O[C@H]1CCC=C2C=C[C@H](C)[C@H](CC[C@@H]3C[C@@H](O)CC(=O)O3)[C@H]21` was run?
Its growth inhibition is 9.34%.

With `CNC[C@H](O)c1cccc(O)c1` as the compound, how does the growth inhibition read?
The growth inhibition was 2.1%.

`CC[C@@]1(O)C(=O)OCc2c1cc1n(c2=O)Cc2cc3c(CN(C)C)c(O)ccc3nc2-1` was tested. Which growth inhibition did it give?
The growth inhibition was 37.9%.

Which growth inhibition does the source give for `CC(=O)N[C@H]1[C@H]([C@H](O)[C@H](O)CO)OC(C(=O)O)=C[C@@H]1NC(=N)N` here?
The growth inhibition was 2.14%.

`OC[C@H]1O[C@H](O[C@]2(CCl)O[C@H](CCl)[C@@H](O)[C@@H]2O)[C@H](O)[C@@H](O)[C@H]1Cl` was tested. Which growth inhibition did it give?
Its growth inhibition is -2.77%.

For `C[C@]12CC[C@H](O)CC1=CC[C@@H]1[C@@H]2CC[C@]2(C)C(c3cccnc3)=CC[C@@H]12`, which growth inhibition is on record?
The growth inhibition was 0.888%.

`CO[C@H]1O[C@@H]2O[C@@]3(C)CC[C@H]4[C@H](C)CC[C@@H]([C@H]1C)[C@@]24OO3` was tested. Which growth inhibition did it give?
Its growth inhibition is 1.37%.

With `CN(C)CCOc1ccc(/C(=C(/CCCl)c2ccccc2)c2ccccc2)cc1` as the compound, how does the growth inhibition read?
The growth inhibition was 6.73%.

`CCCCOc1ccc(OCCCN2CCOCC2)cc1` was tested. Which growth inhibition did it give?
Its growth inhibition is 14.7%.

`Cc1ccc(N(CC2=NCCN2)c2cccc(O)c2)cc1` was tested. Which growth inhibition did it give?
The growth inhibition was -2.56%.

How did the growth inhibition turn out when `COc1cc(C)c(/C=C/C(C)=C/C=C/C(C)=C/C(=O)O)c(C)c1C` was run?
The growth inhibition was 6.14%.

`C[C@]12CCC(=O)C=C1CC[C@@H]1[C@@H]2[C@@H](O)C[C@@]2(C)[C@H]1CC[C@]2(O)C(=O)CO` was tested. Which growth inhibition did it give?
Its growth inhibition is 0.297%.

`C[C@@H](NCCCc1cccc(C(F)(F)F)c1)c1cccc2ccccc12` was tested. Which growth inhibition did it give?
Its growth inhibition is 6.24%.

Which growth inhibition does the source give for `Clc1ccc2c(c1)CCc1cccnc1C2=C1CCNCC1` here?
The growth inhibition was -2.28%.

With `CCc1cc(C(N)=S)ccn1` as the compound, how does the growth inhibition read?
The growth inhibition was -0.907%.

tested on: DIPGX9 (diffuse intrinsic pontine glioma line); assay: as above; conditions: 33 µM
Outline: as §1

`CCN[C@H]1CN(CCCOC)S(=O)(=O)c2sc(S(N)(=O)=O)cc21` was tested. Which growth inhibition did it give?
The growth inhibition was 0.558%.

`C=C1CCC(O)CC1=CC=C1CCCC2(C)C1CCC2C(C)CCCC(C)(C)O` (centres undefined) was tested. Which growth inhibition did it give?
The growth inhibition was -0.221%.

How did the growth inhibition turn out when `O=c1c(-c2ccc(O)cc2)coc2cc(O)ccc12` was run?
Its growth inhibition is -0.874%.

`CC(C)Cc1ccc(C(C)C(=O)O)cc1` (centres undefined) was tested. Which growth inhibition did it give?
Its growth inhibition is 1.07% and 0.0197%.

Which growth inhibition does the source give for `Cn1c(CNc2ccc(C(=N)N)cc2)nc2cc(C(=O)N(CCC(=O)O)c3ccccn3)ccc21` here?
Its growth inhibition is 3.29%.

For `CC(C)C[C@H](NC(=O)[C@H](CCc1ccccc1)NC(=O)CN1CCOCC1)C(=O)N[C@@H](Cc1ccccc1)C(=O)N[C@@H](CC(C)C)C(=O)[C@@]1(C)CO1`, which growth inhibition is on record?
Its growth inhibition is 55%.

With `C[N+](C)(C)CCCCCC[N+](C)(C)C` as the compound, how does the growth inhibition read?
Its growth inhibition is -2.94%.

With `COc1cc(/C=C/C(=O)N2CCN(CC(=O)N3CCCC3)CC2)cc(OC)c1OC` as the compound, how does the growth inhibition read?
The growth inhibition was -0.784%.

Which growth inhibition does the source give for `O=C(CCCN1CC=C(n2c(=O)[nH]c3ccccc32)CC1)c1ccc(F)cc1` here?
Its growth inhibition is -2.63%.

For `Cc1nnc(C(C)C)n1C1C[C@H]2CC[C@@H](C1)N2CC[C@H](NC(=O)C1CCC(F)(F)CC1)c1ccccc1` (stereo in doubt), which growth inhibition is on record?
Its growth inhibition is 1.45%.

`CCCCC(=O)N(Cc1ccc(-c2ccccc2-c2nnn[nH]2)cc1)[C@H](C(=O)O)C(C)C` was tested. Which growth inhibition did it give?
The growth inhibition was -0.058%.

With `CCN(CC)C(=O)/C(C#N)=C/c1cc(O)c(O)c([N+](=O)[O-])c1` as the compound, how does the growth inhibition read?
Its growth inhibition is 0.533%.

`CN1CCC(=C2c3ccccc3C=Cc3ccccc32)CC1` was tested. Which growth inhibition did it give?
Its growth inhibition is 2.34%.

With `CCCCC(=O)O[C@]1(C(=O)CO)[C@@H](C)C[C@H]2[C@@H]3CCC4=CC(=O)C=C[C@]4(C)[C@@]3(F)[C@@H](O)C[C@@]21C` as the compound, how does the growth inhibition read?
Its growth inhibition is 4%.

With `O=C1OC(CN2CCOCC2)CN1/N=C/c1ccc([N+](=O)[O-])o1` (centres undefined) as the compound, how does the growth inhibition read?
Its growth inhibition is -0.52%.

For `NC[C@@H]1O[C@H](O[C@H]2[C@@H](O)[C@H](O[C@@H]3[C@@H](O)[C@H](N)C[C@H](N)[C@H]3O[C@H]3O[C@H](CN)[C@@H](O)[C@H](O)[C@H]3N)O[C@@H]2CO)[C@H](N)[C@@H](O)[C@@H]1O`, which growth inhibition is on record?
The growth inhibition was 0.402%.

Which growth inhibition does the source give for `C[C@@H]1CN(c2c(F)c(F)c3c(=O)c(C(=O)O)cn(C4CC4)c3c2F)C[C@H](C)N1` here?
The growth inhibition was -1.75%.

`NC[C@H]1O[C@H](O[C@H]2[C@H](O)[C@@H](O[C@H]3O[C@H](CO)[C@@H](O)[C@H](N)[C@H]3O)[C@H](N)C[C@@H]2N)[C@H](N)C[C@@H]1O` was tested. Which growth inhibition did it give?
The growth inhibition was -0.0629%.

Which growth inhibition does the source give for `Cn1c(=O)c2c(ncn2CC(O)CO)n(C)c1=O` (centres undefined) here?
Its growth inhibition is 1.42%.

Which growth inhibition does the source give for `C[C@@H](Oc1cc(-c2cnn(C3CCNCC3)c2)cnc1N)c1c(Cl)ccc(F)c1Cl` here?
Its growth inhibition is 10.8%.

How did the growth inhibition turn out when `CCC(=O)NCC[C@@H]1CCc2ccc3c(c21)CCO3` was run?
Its growth inhibition is 0.325%.

For `CO[C@H]1C[C@@H]2CC[C@@H](C)[C@@](O)(O2)C(=O)C(=O)N2CCCC[C@H]2C(=O)O[C@H]([C@H](C)C[C@@H]2CC[C@@H](OC(=O)C(C)(CO)CO)[C@H](OC)C2)CC(=O)[C@H](C)/C=C(\C)[C@@H](O)[C@@H](OC)C(=O)[C@H](C)C[C@H](C)/C=C/C=C/C=C/1C`, which growth inhibition is on record?
The growth inhibition was 14%.

With `CC1(C)S[C@@H]2[C@H](NC(=O)[C@H](NC(=O)N3CCNC3=O)c3ccccc3)C(=O)N2[C@H]1C(=O)O` as the compound, how does the growth inhibition read?
The growth inhibition was 0.298%.

`NC[C@H](O)c1ccc(O)c(O)c1` was tested. Which growth inhibition did it give?
The growth inhibition was 1.67%.

`CC[C@H](C)C(=O)O[C@H]1CCC=C2C=C[C@H](C)[C@H](CC[C@@H]3C[C@@H](O)CC(=O)O3)[C@H]21` was tested. Which growth inhibition did it give?
Its growth inhibition is 3.1%.

With `CNC[C@H](O)c1cccc(O)c1` as the compound, how does the growth inhibition read?
The growth inhibition was 0.894%.

With `CC[C@@]1(O)C(=O)OCc2c1cc1n(c2=O)Cc2cc3c(CN(C)C)c(O)ccc3nc2-1` as the compound, how does the growth inhibition read?
The growth inhibition was 51.6%.

`CC(=O)N[C@H]1[C@H]([C@H](O)[C@H](O)CO)OC(C(=O)O)=C[C@@H]1NC(=N)N` was tested. Which growth inhibition did it give?
The growth inhibition was 1.62%.

With `OC[C@H]1O[C@H](O[C@]2(CCl)O[C@H](CCl)[C@@H](O)[C@@H]2O)[C@H](O)[C@@H](O)[C@H]1Cl` as the compound, how does the growth inhibition read?
Its growth inhibition is -3.01%.

How did the growth inhibition turn out when `C[C@]12CC[C@H](O)CC1=CC[C@@H]1[C@@H]2CC[C@]2(C)C(c3cccnc3)=CC[C@@H]12` was run?
Its growth inhibition is 2.81%.

For `CO[C@H]1O[C@@H]2O[C@@]3(C)CC[C@H]4[C@H](C)CC[C@@H]([C@H]1C)[C@@]24OO3`, which growth inhibition is on record?
The growth inhibition was 2.08%.

With `CN(C)CCOc1ccc(/C(=C(/CCCl)c2ccccc2)c2ccccc2)cc1` as the compound, how does the growth inhibition read?
Its growth inhibition is 0.45%.

`CCCCOc1ccc(OCCCN2CCOCC2)cc1` was tested. Which growth inhibition did it give?
The growth inhibition was 1.12%.

`Cc1ccc(N(CC2=NCCN2)c2cccc(O)c2)cc1` was tested. Which growth inhibition did it give?
The growth inhibition was -2.27%.

Which growth inhibition does the source give for `COc1cc(C)c(/C=C/C(C)=C/C=C/C(C)=C/C(=O)O)c(C)c1C` here?
Its growth inhibition is 8.33%.

Which growth inhibition does the source give for `C[C@]12CCC(=O)C=C1CC[C@@H]1[C@@H]2[C@@H](O)C[C@@]2(C)[C@H]1CC[C@]2(O)C(=O)CO` here?
Its growth inhibition is 4.32%.

With `C[C@@H](NCCCc1cccc(C(F)(F)F)c1)c1cccc2ccccc12` as the compound, how does the growth inhibition read?
The growth inhibition was 5.87%.

Which growth inhibition does the source give for `Clc1ccc2c(c1)CCc1cccnc1C2=C1CCNCC1` here?
Its growth inhibition is -0.408%.

`CCc1cc(C(N)=S)ccn1` was tested. Which growth inhibition did it give?
The growth inhibition was -2.73%.

— the supplement of paper PMC8253809
